Test results published in PubChem BioAssay AID602475 (National Center for Advancing Translational Sciences (NCATS), 2012).
Inconclusive results are not listed. Unmarked numbers belong to inactive results. The source made the active and inactive calls. Calls follow the shape of the dose curve; as a rule, active = well fitted inhibition curve with a large enough effect; inconclusive = small, poorly fitted or top-dose-only effect; inactive = no such curve, though single readings can be large or run the other way.

Target: Luciferin 4-monooxygenase (Photinus pyralis) (UniProt P08659)
Sequence (P08659 whole entry, looked up): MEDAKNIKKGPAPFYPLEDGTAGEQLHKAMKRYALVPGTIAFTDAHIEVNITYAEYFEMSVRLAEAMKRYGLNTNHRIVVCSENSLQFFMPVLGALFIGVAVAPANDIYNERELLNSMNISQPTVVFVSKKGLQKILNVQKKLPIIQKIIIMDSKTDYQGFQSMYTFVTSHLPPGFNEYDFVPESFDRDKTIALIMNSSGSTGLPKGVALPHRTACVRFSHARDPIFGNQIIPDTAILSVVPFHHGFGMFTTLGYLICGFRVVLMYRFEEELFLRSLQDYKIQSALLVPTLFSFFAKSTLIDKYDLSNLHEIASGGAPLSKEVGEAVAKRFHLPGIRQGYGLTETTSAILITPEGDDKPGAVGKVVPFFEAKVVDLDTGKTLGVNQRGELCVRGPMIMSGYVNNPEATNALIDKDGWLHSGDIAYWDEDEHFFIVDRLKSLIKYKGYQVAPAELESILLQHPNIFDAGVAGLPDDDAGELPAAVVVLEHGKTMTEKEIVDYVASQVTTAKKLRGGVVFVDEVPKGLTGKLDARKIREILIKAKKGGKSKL
Assay: FLuc inhibitory activity for the follow-up compounds in a biochemical assay with an in-house formulation of detection reagent
Details: purified FLuc, luminescence; series mostly up to 25.6 µM; activity change, negative = inhibition: at the top concentration
Excerpt: NCGC Assay Overview: Firefly (Photinus pyralis) luciferase is one of the most commonly used transcriptional reporters. It is considered one of the more dynamically responsive reporters - that is, responsive to changes in reporter transcription - as it requires no post-translational modifications and is enzymatically active directly after protein synthesis (Wood, 1998). With no endogenous expression in mammalian cells and without the requirement of external excitation, it offers very little background signal, thus generally providing excellent signal to background for most assays. Previous profiling work to determine the prevalence of compounds that affect FLuc enzymatic activity (PubChem AID 411) identified that ~3% of the MLSMR library (then at ~72K) inhibited FLuc (Auld et al., 2008). […] Of the compounds identified in this profile that inhibited FLuc, 151 compounds were selected for further analysis, in an effort to better understand their mode of inhibiting FLuc. The assay described here was to determine the activity of the compounds in a FLuc assay that used an in-house formulation of detection reagent.
NCGC Assay Protocol Summary: Reagents: 300mM Tris-HCl, 300mM Trizma base, 300mM MgCl, 1% Triton-X100, 5mM DTT, 500uM Coenzyme A trilithium salt (Sigma #C3019),450uM ATP (Sigma #A7699), 1mM D-luciferin sodium salt monohydrate (Biosynth #L8240); 10nM P. pyralis luciferase (Sigma #L9506) Control compounds used were two known firefly luciferase inhibitors (3-(5-(3-chlorophenyl)-1,2,4-oxadiazol-3-yl)benzoic acid and 5-(2-fluorophenyl)-3-phenyl-1,2,4-oxadiazole), and DMSO. Assay Summary: Six microliters of buffer containing firefly luciferase (final concentrations: 50mM Tris acetate, 10nM P. pyralis luciferase) are dispensed into each well of a Greiner white, solid-bottom 1536-well format plate using a flying reagent dispenser (FRD). These assay plates were then treated with 23nL of compound or DMSO using a Kalypsys pin tool, which allows for delivery of a 12-point intraplate titration of each compound to the assay plate (quantitative HTS), with final compound concentrations ranging from approximately ~25uM to 0.1nM. Three microliters of 3X in-house detection reagent was then delivered by FRD to each well (final concentrations in assay: 300mM Tris-HCl, 300mM Trizma base, 300mM MgCl, 1% Triton-X100, 5mM DTT, 500uM Coenzyme A trilithium salt, 450uM ATP, 1mM D-luciferin sodium salt monohydrate). Luciferase activity was then measured using a ViewLux CCD imager (PerkinElmer), with an average exposure time of 2-30 seconds (2X binning, medium/high gain).

Going from O=C(O)c1cccc(NC(=O)c2ccc(Cl)c(S(=O)(=O)N3CCCCCC3)c2)c1 to Cc1ccc(C(=O)Nc2cccc(C(=O)O)c2)cc1S(=O)(=O)N1CCOCC1, the “activity change, negative = inhibition” value rises from -13.5% to -8.83%.

Compared with O=C(Nc1ccccc1C(=O)O)c1cccc(C(=O)Nc2ccccc2C(=O)O)c1, O=C(Nc1ccccc1C(=O)Nc1ccccc1C(=O)O)c1ccccc1 is higher in “activity change, negative = inhibition” value: -16.8% for the first, -4.17% for the second.

First: COc1ccccc1C(=O)Nc1ccc(C(=O)O)cc1
Second: COc1ccc(Br)cc1C(=O)Nc1ccc(C(=O)O)cc1
The “activity change, negative = inhibition” value of the first is higher: -16.7% for the first, -16.9% for the second.

Going from COc1cc(OC)cc(-c2nc3ccccc3s2)c1 to Oc1ccc(-c2nc3ccccc3s2)c(O)c1, the “activity change, negative = inhibition” value rises from -24% to -6.99%.

Going from Cc1ccc(C(=O)Nc2ccc(C(=O)O)cc2)cc1S(=O)(=O)NCc1ccccc1 to Cc1cccc(C(=O)Nc2ccccc2C(=O)Nc2ccc(C(=O)O)cc2)c1, the “activity change, negative = inhibition” value falls from -18.7% to -43.7%.

Compared with COc1ccc(C(=O)Nc2nc3ccc(OC)cc3s2)cc1, COc1ccc2nc(NC(=O)CCc3ccc(OC)c(OC)c3)sc2c1 is lower in “activity change, negative = inhibition” value: -5.76% for the first, -13.7% for the second.

First: CCOc1c(Cl)cc(C(=O)Nc2ccccc2C(=O)O)cc1Cl
Second: CN(C)S(=O)(=O)c1ccc(C(=O)Nc2ccccc2C(=O)O)cc1
The “activity change, negative = inhibition” value of the first is lower: -14.5% for the first, -6.75% for the second.

First: O=C(Nc1ccccc1C(=O)O)c1cccc(NC(=O)c2ccccc2Br)c1
Second: O=C(O)c1cccc(NC(=O)c2ccccc2NC(=O)c2ccccc2F)c1
The “activity change, negative = inhibition” value of the first is higher: -2.39% for the first, -13.8% for the second.

Going from CN(C)S(=O)(=O)c1ccc(C(=O)Nc2cccc(C(=O)O)c2)cc1 to O=C(O)c1cccc(NC(=O)c2ccc(COc3ccc(Cl)cc3)cc2)c1, the “activity change, negative = inhibition” value rises from -9.26% to 7.3%.

Going from COc1ccccc1C(=O)Nc1ccc(C(=O)Nc2ccccc2C(=O)O)cc1 to O=C(O)c1ccc(NC(=O)c2ccccc2NC(=O)c2cccc(Br)c2)cc1, the “activity change, negative = inhibition” value falls from -5.34% to -13.3%.

First: COc1ccc2nc(NC(=O)c3nc(S(=O)(=O)Cc4ccc(C)cc4)ncc3Cl)sc2c1
Second: CCc1noc(C)c1C(=O)Nc1nc2ccc(OC)cc2s1
The “activity change, negative = inhibition” value of the first is lower: -19.5% for the first, -15.2% for the second.

Compared with O=C(Nc1cccc(-c2nc3ccccc3s2)c1)c1cc(-n2cnnc2)ccc1Cl, O=C(Nc1ccccc1-c1nc2ccccc2s1)c1cccnc1 is lower in “activity change, negative = inhibition” value: 12.7% for the first, -17.1% for the second.

Going from COc1ccc(CC(=O)Nc2cccc(C(=O)Nc3ccccc3C(=O)O)c2)cc1OC to O=C(Nc1ccccc1C(=O)O)c1cccc(NC(=O)c2ccco2)c1, the “activity change, negative = inhibition” value falls from 6.03% to -15.2%.

First: COc1ccc2nc(NC(=O)C3CCN(S(=O)(=O)c4cccnc4)CC3)sc2c1
Second: CCCC(=O)Nc1nc2ccc(OCC)cc2s1
The “activity change, negative = inhibition” value of the first is higher: 26.7% for the first, -37.4% for the second.

In the case of CCn1c(C)nc2cc(-c3nc4n(n3)Cc3ccccc3-4)ccc21, the Potency is reported as 155 nM (active).
O=C(Nc1ccc(-c2nc3ccccc3s2)cc1)C1=COCCO1 was tested, and the Potency was 2460 nM (active).
For COc1ccc2nc(NC(=O)c3cnccn3)sc2c1, the Potency was 4380 nM (active).
In the case of CC(C)(C)C(=O)Nc1ccc(-c2nc3ccccc3s2)cc1, the Potency is reported as 21.9 nM (active).
For Nc1ccc(-c2nc3ccc(C(=O)O)cc3s2)cc1, the Potency was 5510 nM (active).
With Cc1ccc(C(=O)O/N=C(\N)c2ccccn2)c(Cl)c1 the Potency was 61.9 nM (active).
In the case of Nc1ccc(-c2nc3ccc(N)cc3s2)cc1, the Potency is reported as 4910 nM (active).
In the case of C/C(=N\NC(=O)c1ccccc1NC(=O)c1ccc(Cl)cc1)c1ccncc1, the Potency is reported as 1100 nM (active).
In the case of Nc1ccc2nc(-c3ccccc3)sc2c1, the Potency is reported as 2190 nM (active).
For O=C(Nc1ccccc1C(=O)O)c1ccc(NC(=O)C2CC2)cc1, the Potency was 7790 nM (active).
Nc1ccc(-c2nc3cc(N)ccc3s2)cc1 was tested, and the Potency was 8740 nM (active).
With Cc1ccc(C(=O)O/N=C(\N)c2ccccn2)cc1 the Potency was 61.9 nM (active).
